Measurements published in PubChem BioAssay (EPA / NIEHS).
Results filed as inconclusive are left out. The source made the active and inactive calls. How the source made its calls, unless noted: active means hit-call score of the fitted dose curve at least 0.9, where 1 is the maximum; inconclusive means response in the unintended direction; inactive means score below 0.9.

What was measured:
[1] = TOX21_PR_BLA_Followup_Agonist_viability: Viability Assessment in the Tox21 HEK293 Progesterone Receptor (PR) Agonism Beta-lactamase Follow-Up Assay (AID 2283935);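 further: signal loss means lower viability so actives are cytotoxic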
In short: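 Multiplexed viability counter-screen: ATP-coupled luciferase signal measured after 30 min at room temperature, following 16 hr compound treatment of PR-UAS-bla HEK293T cells grown in charcoal-stripped serum.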

[2] = TOX21_PR_BLA_Followup_Antagonist_viability: Viability Assessment in the Tox21 HEK293 Progesterone Receptor (PR) Antagonism Beta-lactamase Follow-Up Assay (AID 2283936);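 further: hits lower the luminescence signal meaning cytotoxicity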
In short: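 PR-UAS-bla HEK293T cells (3,000/well, 2% charcoal-stripped FBS) given compound plus R5020 agonist, 16 h at 37C. CellTiter-Glo added after bla read, 30 min at room temperature; luminescence loss indicates cytotoxicity.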

PGR (gene 5241) [3] = molecular target: PGR (gene 5241) (UniProt P06401); test: TOX21_PR_LUC_Followup_Agonist: Tox21 HEK293 Progesterone Receptor (PR) Agonism Luciferase Follow-Up Assay (AID 2283937; active means hit-call score of the fitted dose curve at least 0.9, where 1 is the maximum; inactive means score below 0.9)
Sequence of PGR (gene 5241) (P06401 whole entry, looked up): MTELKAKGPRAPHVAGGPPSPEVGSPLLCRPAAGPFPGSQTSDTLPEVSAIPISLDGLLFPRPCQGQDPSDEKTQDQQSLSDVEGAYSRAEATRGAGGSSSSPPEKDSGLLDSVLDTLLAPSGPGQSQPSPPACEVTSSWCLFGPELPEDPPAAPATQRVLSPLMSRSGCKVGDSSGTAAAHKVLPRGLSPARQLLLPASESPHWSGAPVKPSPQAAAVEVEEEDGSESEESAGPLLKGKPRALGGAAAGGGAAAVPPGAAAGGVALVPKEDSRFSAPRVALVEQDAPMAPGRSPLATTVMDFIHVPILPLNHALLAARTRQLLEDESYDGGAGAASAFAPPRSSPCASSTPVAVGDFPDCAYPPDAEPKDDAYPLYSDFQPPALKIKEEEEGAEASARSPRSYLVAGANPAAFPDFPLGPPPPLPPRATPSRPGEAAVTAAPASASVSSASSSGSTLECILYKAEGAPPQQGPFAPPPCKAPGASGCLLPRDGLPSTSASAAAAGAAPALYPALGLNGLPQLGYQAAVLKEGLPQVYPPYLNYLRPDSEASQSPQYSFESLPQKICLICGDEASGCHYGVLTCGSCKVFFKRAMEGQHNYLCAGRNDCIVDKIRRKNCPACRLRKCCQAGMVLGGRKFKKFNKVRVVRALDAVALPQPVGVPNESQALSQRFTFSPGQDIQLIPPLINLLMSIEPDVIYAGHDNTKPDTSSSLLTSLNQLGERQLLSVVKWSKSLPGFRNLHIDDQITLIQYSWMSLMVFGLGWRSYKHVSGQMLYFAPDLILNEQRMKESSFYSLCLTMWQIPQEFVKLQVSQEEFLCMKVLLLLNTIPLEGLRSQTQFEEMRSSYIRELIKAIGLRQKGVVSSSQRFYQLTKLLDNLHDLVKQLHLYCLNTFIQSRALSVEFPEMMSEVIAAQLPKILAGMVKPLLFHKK
In short: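 Agonist mode: reporter cells carrying PR-A and luciferase are treated 16 h with test compounds at 37C. Luciferase induction is measured by luminescence and fitted upward against DMSO.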

PGR (gene 5241) [4] = molecular target: PGR (gene 5241) (UniProt P06401); test: TOX21_PR_LUC_Followup_Antagonist: Tox21 HEK293 Progesterone Receptor (PR) Antagonism Luciferase Follow-Up Assay (AID 2283938);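 further: curve fitted upward as signal gain over DMSO baseline despite antagonist label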
In short: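 HEK293-PR-A-luc cells were precultured 5 days in medium with 10% charcoal-stripped FBS, seeded 3,000/well, then exposed to compounds in DMSO for 16 h at 37C. Luciferase was read by ONE-Glo luminescence after 30 min at room temperature.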

[5] = molecular target: Thyroid hormone receptor alpha (Rattus norvegicus) + Thyroid hormone receptor beta (Rattus norvegicus) (UniProt P18113+P63059); test: TOX21_TR_LUC_GH3_Agonist_Followup: Tox21 GH3 Thyroid Hormone Receptor Agonism Luciferase Follow-Up Assay (AID 2283939)
Sequence of Thyroid hormone receptor alpha (Rattus norvegicus) + Thyroid hormone receptor beta (Rattus norvegicus) (P63059 whole entry, looked up): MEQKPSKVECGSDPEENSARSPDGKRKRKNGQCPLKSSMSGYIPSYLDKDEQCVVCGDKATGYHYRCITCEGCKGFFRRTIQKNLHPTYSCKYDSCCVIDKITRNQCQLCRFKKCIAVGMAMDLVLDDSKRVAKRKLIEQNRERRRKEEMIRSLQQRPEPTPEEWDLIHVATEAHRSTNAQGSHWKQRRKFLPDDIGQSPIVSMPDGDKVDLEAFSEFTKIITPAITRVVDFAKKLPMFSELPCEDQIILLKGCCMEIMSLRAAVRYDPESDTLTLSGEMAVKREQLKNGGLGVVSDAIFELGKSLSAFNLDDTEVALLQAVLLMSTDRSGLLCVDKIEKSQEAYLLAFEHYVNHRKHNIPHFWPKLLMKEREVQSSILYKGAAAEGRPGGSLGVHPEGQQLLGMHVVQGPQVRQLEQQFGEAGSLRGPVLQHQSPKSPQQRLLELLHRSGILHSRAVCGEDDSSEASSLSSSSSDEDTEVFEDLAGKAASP
Sequence of Thyroid hormone receptor alpha (Rattus norvegicus) + Thyroid hormone receptor beta (Rattus norvegicus) (P18113 whole entry, looked up): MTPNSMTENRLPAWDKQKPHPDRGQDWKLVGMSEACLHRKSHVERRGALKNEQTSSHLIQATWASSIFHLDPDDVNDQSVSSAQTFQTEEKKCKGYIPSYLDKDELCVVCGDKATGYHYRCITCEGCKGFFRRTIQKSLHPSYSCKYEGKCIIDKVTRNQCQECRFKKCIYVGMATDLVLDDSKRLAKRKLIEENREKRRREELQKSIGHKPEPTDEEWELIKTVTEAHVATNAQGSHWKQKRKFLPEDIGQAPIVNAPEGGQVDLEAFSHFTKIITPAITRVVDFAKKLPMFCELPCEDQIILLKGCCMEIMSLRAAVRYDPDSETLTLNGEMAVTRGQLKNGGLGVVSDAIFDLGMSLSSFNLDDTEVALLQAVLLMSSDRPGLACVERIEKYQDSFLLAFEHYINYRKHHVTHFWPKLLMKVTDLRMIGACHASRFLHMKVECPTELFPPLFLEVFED
In short: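 Rat GH3 cells (1,500/well) in serum-free assay medium, treated with 15-point series, 92 uM to 5 nM final, for 24 h at 37C. Luciferase via ONE-Glo luminescence; gain of signal fitted against DMSO, T3 positive control.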

[6] = TOX21_PR_LUC_Followup_Antagonist_viability: Viability Assessment in the Tox21 HEK293 Progesterone Receptor (PR) Antagonism Luciferase Follow-Up Assay (AID 2283940)
In short: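 Cellular ATP, measured with luciferase-coupled CellTiter-Glo, served as the viability endpoint after HEK293-PR-A-luc cells were exposed to test compounds for 16 h at 37C.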

[7] = TOX21_PR_LUC_Followup_Agonist_viability: Viability Assessment in the Tox21 HEK293 Progesterone Receptor (PR) Agonism Luciferase Follow-Up Assay (AID 2283941);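 further: loss of signal means cytotoxicity so actives lower viability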
In short: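 Luminescent ATP quantitation (CellTiter-Glo) serves as the read-out; a drop flags cytotoxic compounds. Cells are HEK293-PR-A-luc grown in 10% charcoal-stripped FBS, plated 3,000/well, and exposed to compound for 16 h.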

THRA (gene 7067) = THRA (gene 7067) (UniProt P10827); test: TOX21_TRA_COA_Agonist_Followup_ratio: Tox21 Thyroid Hormone Receptor alpha Agonism through Coactivator Recruitment Follow-Up Assay, Ratio (AID 2283948; active means hit-call score of the fitted dose curve at least 0.9, where 1 is the maximum; inactive means score below 0.9)
Sequence of THRA (gene 7067) (P10827 whole entry, looked up, the tested form may be a part): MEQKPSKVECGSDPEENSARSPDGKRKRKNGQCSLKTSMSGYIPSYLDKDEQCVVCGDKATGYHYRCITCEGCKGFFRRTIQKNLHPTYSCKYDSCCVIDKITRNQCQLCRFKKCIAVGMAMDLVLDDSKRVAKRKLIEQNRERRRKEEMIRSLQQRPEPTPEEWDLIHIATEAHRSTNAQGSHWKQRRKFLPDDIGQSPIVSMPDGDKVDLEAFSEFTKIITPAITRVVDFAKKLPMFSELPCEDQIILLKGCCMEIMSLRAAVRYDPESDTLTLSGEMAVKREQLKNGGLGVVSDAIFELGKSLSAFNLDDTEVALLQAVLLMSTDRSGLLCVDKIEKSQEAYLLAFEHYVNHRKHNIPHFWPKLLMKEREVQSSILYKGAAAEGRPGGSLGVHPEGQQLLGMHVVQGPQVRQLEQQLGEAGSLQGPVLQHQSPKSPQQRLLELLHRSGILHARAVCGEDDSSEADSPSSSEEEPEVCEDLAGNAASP
In short: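 Read-out is the 520/495 nm emission ratio (ex 340 nm), scaled between DMSO-only wells as 0% and T3 wells as 100%. It reflects fluorescein-SRC-2 peptide recruitment to GST-TRα LBD detected via terbium anti-GST antibody.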

THRB (gene 7068) = THRB (gene 7068) (UniProt P10828); test: TOX21_TRB_COA_Agonist_Followup_ratio: Tox21 Thyroid Hormone Receptor beta Agonism through Coactivator Recruitment Follow-Up Assay, Ratio (AID 2283963; active means hit-call score of the fitted dose curve at least 0.9, where 1 is the maximum; inactive means score below 0.9)
Sequence of THRB (gene 7068) (P10828 whole entry, looked up, the tested form may be a part): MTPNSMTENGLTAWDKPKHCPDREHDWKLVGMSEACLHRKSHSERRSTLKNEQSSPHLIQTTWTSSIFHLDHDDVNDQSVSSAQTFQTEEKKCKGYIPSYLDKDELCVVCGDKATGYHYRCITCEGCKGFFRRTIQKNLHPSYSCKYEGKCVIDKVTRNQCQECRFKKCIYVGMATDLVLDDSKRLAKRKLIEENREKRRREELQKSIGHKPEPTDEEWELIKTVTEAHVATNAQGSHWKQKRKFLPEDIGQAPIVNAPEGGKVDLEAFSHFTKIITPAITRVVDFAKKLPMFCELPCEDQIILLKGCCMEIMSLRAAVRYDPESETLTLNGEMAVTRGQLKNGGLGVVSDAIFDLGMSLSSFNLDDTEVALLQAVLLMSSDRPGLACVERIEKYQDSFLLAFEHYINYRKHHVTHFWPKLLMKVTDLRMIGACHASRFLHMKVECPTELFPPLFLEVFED
In short: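 Agonism is measured as coactivator recruitment in a purified-protein TR-FRET format, using GST-TRβ LBD at 5.0 nM, fluorescein-SRC-2 peptide at 200 nM and Tb-labeled anti-GST antibody at 2 nM. Values are 520:495 nm ratios relative to DMSO (0%) and T3 (100%).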

[8] = molecular target: Retinoic acid receptor RXR-alpha (Homo sapiens) (UniProt P19793); test: TOX21_TR_RXR_BLA_Agonist_Followup_ratio: Tox21 Thyroid Hormone Receptor beta Retinoid X Receptor alpha (RXRa) Agonism Beta-lactamase (BLA) Follow-Up Assay, Ratio (AID 2283968)
Sequence of Retinoic acid receptor RXR-alpha (Homo sapiens) (P19793 whole entry, looked up, the tested form may be a part): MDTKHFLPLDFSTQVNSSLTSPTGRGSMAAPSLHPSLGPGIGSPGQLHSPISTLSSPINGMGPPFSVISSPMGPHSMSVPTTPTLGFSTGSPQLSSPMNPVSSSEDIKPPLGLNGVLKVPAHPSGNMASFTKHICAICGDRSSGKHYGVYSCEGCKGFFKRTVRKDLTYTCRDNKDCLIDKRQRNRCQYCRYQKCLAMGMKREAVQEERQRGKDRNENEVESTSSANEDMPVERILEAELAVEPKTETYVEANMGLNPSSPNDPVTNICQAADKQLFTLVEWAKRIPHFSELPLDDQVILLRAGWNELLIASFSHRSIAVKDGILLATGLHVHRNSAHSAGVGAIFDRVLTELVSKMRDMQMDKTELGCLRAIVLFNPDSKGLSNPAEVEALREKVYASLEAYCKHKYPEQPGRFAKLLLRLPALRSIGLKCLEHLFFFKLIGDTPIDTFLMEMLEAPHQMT
In short: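 This follow-up tests whether responses seen in the TR GH3 luciferase agonist screen are specific, using a GAL4-driven beta-lactamase reporter for RXRa in HEK293T cells. Compound exposure lasts 16 h; signal is the cleaved/uncleaved substrate ratio.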

[9] = TOX21_TR_RXR_BLA_Agonist_Followup_viability: Viability Assessment in the Tox21 Thyroid Hormone Receptor beta Retinoid X Receptor alpha (RXRa) Agonism Beta-lactamase (BLA) Follow-Up Assay (AID 2283970)
In short: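 In qHTS format, RXRa-bla HEK293T cells (2,500/well) received compound for 16h. ATP content was then measured with CellTiter-Glo, and responses were fitted bidirectionally relative to DMSO controls.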

[10] = CCTE_Shafer_MEA_acute_spike_number: CCTE's Neural Acute Assay for Total Number of Spikes, Shafer Lab (AID 2284008; active means hit-call score of the fitted dose curve at least 0.9, where 1 is the maximum; inactive means score below 0.9;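 further: curve fitted for decrease in spike count so AC50 reflects inhibitors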)
In short: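 Primary rat cortical neurons on 16-electrode MEA wells; on DIV 13 or 15, 40-min baseline then 40-min recording with compound (0.03-40 uM) at 37 C. Spikes detected at 8x rms noise; percent change versus baseline, DMSO as negative control.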

[11] = CCTE_Shafer_MEA_acute_firing_rate_mean: CCTE's Neural Acute Assay for Mean Firing Rate, Shafer Lab (AID 2284009; active means hit-call score of the fitted dose curve at least 0.9, where 1 is the maximum; inactive means score below 0.9;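 further: analyzed for loss of signal so actives lower firing rate relative to DMSO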)
In short: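 Read-out: well-mean spike rate (spikes/recording length/electrodes), % change from 40 min pre-dose baseline to 40 min with compound. Rat cortical cultures, DIV 13 or 15, 37 C; 0.03-40 uM; DMSO as negative control.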

Measured: AC50

O=C(c1ccccc1)c1ccc(O)cc1O
active: PGR (gene 5241) [4] 33500 nM
not listed: [10] | [11]
inactive: all other assays above

C[C@]12CC[C@H]3C(=CCc4cc(O)ccc43)[C@@H]1CCC2=O
inactive: THRA (gene 7067) | THRB (gene 7068) | [9]

CCN=C1C=CC(=C(c2ccc(N(CC)CC)cc2)c2ccc(N(CC)CC)cc2)c2ccccc21
active: [10] 559 nM | [11] 559 nM
